TIM10 inh – growth inhibitors of isogenic TIM10 control yeast, primary screen, counter-screen for tim10-1 yeast inhibitor project, luminescence, uHTS | S. cerevisiae TIM10 strain growth, BacTiter-Glo luminescence, 24 h | inhibition, % at 10 µM | 1.4% of 330,000 active | AID 463195, 2010;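 active = inhibition of 40% or more at the single tested concentration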;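 also: wild-type TIM10 isogenic control strain grown at permissive 25 °C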
PfHsp90 yeast 2 – growth inhibition of PfHsp90-expressing yeast, primary screen, antimalarial PfHsp90 inhibitor project, S. cerevisiae, BacTiter-Glo luminescence, single point, set 2. BacTiter-Glo ATP, 48 h; yeast lacking PDR1 and PDR3 efflux regulators. inhibition, % at 9.4 µM. 0.32% of 310,000 active. AID 504621, 2011;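 active = every replicate shows inhibition above about 80%, whatever the replicate mean, limit read from the data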;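 also: 0% = DMSO neutral controls and 100% = 20 µM radicicol positive controls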
ATG4B inh – ATG4B protease inhibitors, primary screen, biochemical, fluorescence, uHTS | 0.51% of 340,000 active | inhibition, % at 8.33 µM | ATG4B cleavage of LC3-PLA2, NBD-HPC fluorescence, 1 h | Cysteine protease ATG4B (Homo sapiens), Q9Y4P1; in the data active = inhibition above about 40%
Target sequence (Q9Y4P1 whole entry, looked up): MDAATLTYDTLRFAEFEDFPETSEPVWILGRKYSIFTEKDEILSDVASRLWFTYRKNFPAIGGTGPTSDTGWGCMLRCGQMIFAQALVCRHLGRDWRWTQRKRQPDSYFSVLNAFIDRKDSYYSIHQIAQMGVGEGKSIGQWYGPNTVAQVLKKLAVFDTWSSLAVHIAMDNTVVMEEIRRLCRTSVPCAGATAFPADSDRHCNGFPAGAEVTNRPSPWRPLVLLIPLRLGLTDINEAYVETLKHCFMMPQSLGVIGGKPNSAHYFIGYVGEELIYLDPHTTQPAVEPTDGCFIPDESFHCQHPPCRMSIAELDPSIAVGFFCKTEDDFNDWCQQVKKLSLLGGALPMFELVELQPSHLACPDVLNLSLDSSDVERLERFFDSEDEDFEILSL
SKKanGAS inh – S. pyogenes SKKanGAS growth inhibitors in kanamycin, primary screen, streptokinase expression inhibitor project, SKKanGAS strain, BacTiter-Glo luminescence. inhibition, % at 7.5 µM. 1.3% of 300,000 active. 6 h. AID 1662, 2009;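 active = mean replicate score, as percent of positive control median, at least 50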;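 also: strain carries kanamycin resistance gene driven by streptokinase promoter and grows in 40 µg/ml kanamycin; loss of luminescence reflects streptokinase promoter inhibition or plain growth inhibition; 0% = median of DMSO wells and 100% = positive control at its reference dose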
tim23-1 inh – growth inhibitors of tim23-1 mutant yeast, primary screen, luminescence, uHTS | S. cerevisiae tim23-1 growth, BacTiter-Glo luminescence, 24 h | inhibition, % at 20 µM | 1.3% of 330,000 active;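 active = growth inhibition of the mutant yeast at or above 50%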;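 also: temperature-sensitive mutant grown at 25 °C; plate controls were DMSO-treated mutant yeast for no effect and medium wells lacking yeast for full effect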
tim10-1 inh – growth inhibitors of tim10-1 mutant yeast, primary screen, luminescence, uHTS. inhibition, % at 20 µM. S. cerevisiae tim10-1 ts strain growth, BacTiter-Glo, 24 h. 2.2% of 330,000 active;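 active = inhibition of at least 40%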;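 also: mutant grown at 25 °C; 0% = DMSO wells with yeast and 100% = wells holding no yeast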
tim10 confirm – growth inhibitors of wild-type TIM10 yeast, confirmation, counter-screen for tim10-1 synthetic lethality project, single concentration, luminescence, S. cerevisiae; shares compounds with TIM10 inh; S. cerevisiae tim10 strain growth, BacTiter-Glo luminescence, 24 h; inhibition, % at 10 µM; 63% of 4,600 active; AID 463215, 2010;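 active = inhibition of yeast growth at or above a set limit in either of two replicates at 10 µM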;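 also: this counterscreen used the strain with wild-type TIM10; 0% = yeast with DMSO and 100% = medium wells lacking yeast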
An asterisk follows results filed as active; · = no result given. A selection: hits, their analogues and other compounds. The true share with any hit is near 4.7%.

SMILES	TIM10 inh	PfHsp90 yeast 2	ATG4B inh	SKKanGAS inh	tim23-1 inh	tim10-1 inh	tim10 confirm
CC1=C(C#N)c2nc(N)c(C#N)c(C)c2/C1=C\c1ccc(-c2ccccc2C(=O)O)o1	·	-21.9	13.8	7.8	·	·	·
CC1=NN(/C(=N\c2nnc(C)s2)Nc2ccc(C(C)(C)C)cc2)[C@H](c2ccc(C)cc2)S1	52.4*	48.6	-6.1	57.7*	49.5	34.1	15.5
COC(=O)C1=C(C)N(c2ccccc2)/C(=C/c2cccs2)C1=O	51.2*	29.7	-1.7	-3.5	34.8	31.6	34.7*
CN1/C(=C/C(=O)c2cccs2)Sc2ccccc21	73.0*	·	·	-12.9	41.8	22.0	60.7*
COc1ccc(-c2ccc(SCC(=O)c3cccs3)nn2)cc1	42.7*	·	5.3	0.6	12.5	20.3	28.6
Cc1ccccc1NC(=S)NC(=O)CCc1ccccc1	44.2*	-12.4	2.9	-5.8	44.4	25.8	35.5*
COc1nc(C)nc2c1sc1nc3c(cc12)COC(C)(C)C3	8.0	-4.6	-11.9	8.2	4.4	10.7	·
CC(=O)N(C)c1ccc(OCC(O)Cn2c(C)nc3ccccc32)cc1 (stereo unspecified)	-1.2	·	-11.7	2.3	2.0	9.2	·
CN(C)c1ccc(N=Nc2ccccc2C(=O)OCC(=O)N2CCCCCC2)cc1	40.3*	7.0	-9.9	0.4	29.2	33.5	-21.2
COc1ccc(Nc2nnc(SC(C(=O)Nc3ccc(OC)c(Cl)c3)c3ccccc3)s2)cc1 (stereo unspecified)	-6.8	-20.6	9.4	22.4	-26.0	6.2	·
COc1ccc(S(=O)(=O)n2nc(OC(=O)C3CCCCC3)cc2N)cc1	45.7*	-1.3	-3.3	-0.7	25.7	38.3	-13.6
CC1=C/C(=N\NC(=S)NCCc2ccccc2)CC(C)(C)C1	42.8*	-0.7	0.6	51.6*	43.0	33.1	17.4
CCC(C)c1ccc(NC(=S)N2CCN(c3ccccn3)CC2)cc1 (stereo unspecified)	26.5	-0.6	-1.3	-3.5	10.5	9.3	·
COc1cccc(-c2cc(=O)c3cc(NC(=O)c4ccccc4)ccc3[nH]2)c1	4.1	13.1	-15.7	6.5	8.8	-1.1	·
CCN(CC)c1ncccc1C(=O)NCc1cccs1	-7.9	60.4	-9.4	4.8	-5.7	-13.5	·
COc1ccccc1C(=O)c1cc2ccc(O)cc2oc1=O	6.3	12.5	-7.2	2.4	5.2	-7.3	·
CCN(CC)c1ccc2cc(/C(N)=N/NC(=O)c3cccs3)c(=O)oc2c1	47.1*	·	·	17.6	36.5	-26.6	36.8*
COc1ccc(C(=O)COC(=O)C2CCCN2C(=O)C23CC4CC(CC(C4)C2)C3)cc1 (stereo unspecified)	44.1*	-20.6	-10.2	·	33.6	29.5	33.0*
CC(=O)N1CCc2c(sc(NC(=O)c3ccc(S(=O)(=O)N(C)C)cc3)c2C#N)C1	3.2	3.5	-9.6	-2.8	15.2	-0.1	·
COc1ccc(CCN2C(=O)NC(NS(=O)(=O)c3ccc(Cl)cc3)(C(F)(F)F)C2=O)cc1OC (stereo unspecified)	-3.2	-26.6	-5.6	-6.2	13.3	1.6	·
S=C(c1cn(CCOc2ccccc2)c2ccccc12)N1CCCC1	49.6*	2.1	-5.1	10.9	27.6	29.3	31.6*
CCCc1nc2sc3ccccc3c(=O)c2c(=O)n1CCOC	-21.1	·	·	4.3	-6.5	6.4	·
CN(C)C(CNc1ncnc2sccc12)c1cccs1 (stereo unspecified)	1.6	4.7	2.5	-11.0	1.9	2.5	·
O=C(Nc1ccccc1)Nc1cc(S(=O)(=O)N2CCOCC2)ccc1N1CCCC1	5.4	-5.2	-4.3	-1.3	1.1	7.0	·
O=C(Nc1ccc(S(=O)(=O)N2CCc3ccccc32)cc1)c1ccc2c(c1)OCO2	43.9*	16.3	32.3	26.1	27.0	33.4	46.6*
SMILES	TIM10 inh	PfHsp90 yeast 2	ATG4B inh	SKKanGAS inh	tim23-1 inh	tim10-1 inh	tim10 confirm
C/C=C(\C)C(=O)OC1c2c(ccc3ccc(=O)oc23)OC(C)(C)C1OC(C)=O (stereo unspecified)	48.5*	3.0	-7.5	1.9	43.1	28.6	29.1*
CCn1c(C)nc2cc(C(=O)NNC(=S)Nc3ccc(Cl)cc3Cl)ccc21	17.4	1.6	-19.6	8.4	19.1	20.8	·
COc1ccc(/C=N/n2c(N)nc3ccccc32)cc1OC	-3.6	3.4	-19.6	·	-0.7	-7.0	·
O=C(NCCc1ccccc1)c1ccc(S(=O)(=O)N2CCCC2)cc1	61.9*	-2.2	0.9	·	23.4	19.3	3.4
O=C(Nc1cccc(Cl)c1)c1cc(S(=O)(=O)NCCc2ccc(Cl)cc2)ccc1F	41.0*	-0.7	-10.4	41.5	25.7	29.7	51.5*
O=C(CN1CCN(S(=O)(=O)c2cccc(Br)c2)CC1)NCCc1cccs1	17.6	24.2	-14.1	·	21.8	18.5	·
O=C(Nc1ccc2oc(-c3ccccc3)nc2c1)c1ccccc1F	65.2*	-2.6	-11.9	10.0	26.1	13.3	53.8*
CC(NC(=O)c1cc(Br)ccc1Cl)c1ccccc1 (stereo unspecified)	-3.9	-5.7	-4.0	-9.1	6.8	3.5	·
O=C(Nc1ccc(C(O)(C(F)(F)F)C(F)(F)F)cc1)c1ccc(Cl)c([N+](=O)[O-])c1	58.6*	13.0	-3.7	2.5	30.4	37.5	1.8
COc1ccc(-n2cnc3cc(NC(=O)c4ccco4)ccc32)cc1	66.4*	5.6	11.9	1.7	28.5	29.4	53.8*
Cc1cccc(N=Nc2c(C)[nH]n(C(N)=S)c2=O)c1C	25.0	·	·	13.3	13.5	5.6	·
CCc1cccc(N=c2c([N+](=O)[O-])nn(-c3ccc(Cl)cc3)n2O)c1	46.5*	1.4	17.6	16.5	33.5	33.8	29.8
O=C(Cn1nc(C(=O)O)c2ccccc2c1=O)NC12CC3CC(CC(C3)C1)C2	67.8*	0.6	-10.5	30.9	32.4	36.9	19.6
NC(=O)c1ccc(NC(=O)c2ccc(CN3CCOCC3)cc2)cc1	43.2*	-3.4	-10.3	-8.8	7.0	5.0	-2.6
N/C(=N\OC(=O)c1ccc2c(c1)OCO2)c1ccc(Cl)cc1	47.8*	15.6	-17.5	2.1	47.3	32.7	46.5*
COc1ccc(NC(=O)c2ccc(COCC(F)(F)F)cc2)cc1OC	5.8	15.2	-5.8	-7.8	5.5	7.4	·
